These results are taken from PubChem BioAssay (NCI).

The structures appear in SMILES notation. Compounds without any hit were thinned out: in the full panel of roughly 83,000, 20% have a hit.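 Assay: single dose, 48 h. Readout: percent growth (0 = no net growth; negative = cell death). Active: <10.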 Values without a mark were called inactive. Calls of active or inactive are those of the source.

Holding throughout (test): NCI-60 one-dose screen, 48 h (100 = growth as untreated, 0 = no growth, -100 = all killed)
In experiment [1] the test system is HT29 colon. Conditions: 10 µM unless noted.
In experiment [2] the test system is SNB-75 CNS. As to conditions: 10 µM unless noted.
Experiment [3] has as its system SNB-19 CNS. Conditions: 10 µM unless noted.
The subject of experiment [4] is U251 CNS. As to conditions: 10 µM unless noted.
The test system of experiment [5] is PC-3 prostate. Conditions: 10 µM unless noted.
The subject of experiment [6] is SK-MEL-5 melanoma. As to conditions: 10 µM unless noted.
The test system of experiment [7] is UACC-62 melanoma. Conditions: 10 µM unless noted.
Experiment [8] has as its system LOX IMVI melanoma. As to conditions: 10 µM unless noted.
For experiment [9], the system named is SK-MEL-28 melanoma. As to conditions: 10 µM.
The test system of experiment [10] is SK-MEL-2 melanoma. Conditions: 10 µM unless noted.
The test system of experiment [11] is SN12C renal. Conditions: 10 µM unless noted.
Experiment [12] has as its system UO-31 renal. Conditions: 10 µM unless noted.
Experiment [13] concerns TK-10 renal. Conditions: 10 µM unless noted.
Experiment [14] has as its system ACHN renal. Conditions: 10 µM unless noted.
The test system of experiment [15] is CAKI-1 renal. Conditions: 10 µM unless noted.
Experiment [16] concerns A498 renal. Conditions: 10 µM unless noted.
For experiment [17], the system named is CCRF-CEM leukemia. As to conditions: 10 µM unless noted.
The subject of experiment [18] is MOLT-4 leukemia. As to conditions: 10 µM unless noted.
Experiment [19] relates to SR leukemia. As to conditions: 10 µM unless noted.

As for `CCOC(=O)C1(Cc2ccccc2)CCN(Cc2cccc(OC)c2O)CC1`, the growth is 22.2% in experiment [1]; 37.7% in [2]; 14.9% in [3]; 3.94% (active) in experiment [4]; 25% in experiment [5]; -33.4% (active) in [6]. Further, the growth is -7.92% (active) in [7]; 5.51% (active) in experiment [8]; 38% in [9]; 9.33% (active) in experiment [10]; 10.7% in experiment [11]; -11.8% (active) in experiment [12]. The growth in experiment [13] is 36.7%; in experiment [14], 10.8%; in experiment [15] it was -11.3% (active); in [16] it was 21.2%; in [17], 9.78% (active); in experiment [18], 9.72% (active). Moreover, the growth in [19] is 7.58% (active).
`COC(=O)C1(C)COP(=O)(Nc2ccc(OC)cc2)OC1` (configuration not stated): the growth in experiment [1] was 101%; in [2] it was 92.1%; in experiment [3], 103%; in [4], 104%; in experiment [5], 99.8%; in [6] it was 105%. The growth is 108% in experiment [7]; 96.3% in experiment [8]; 108% in [9]; 96.4% in experiment [10]; 102% in [11]; 82.7% in [12]. The growth was 108% in experiment [13]; 104% in experiment [14]; 99.2% in experiment [15]; 101% in [16]; 102% in [17]; 99.2% in [18]. Also, in [19], the growth is 93.2%.
With `Cc1[nH]c2ccccc2c(=O)c1CC=C(Cl)Cl`, the growth was -59.8% (active) in experiment [1]; 63.1% in [2]; 56.7% in [3]; 18.9% in experiment [4]; 43.6% in experiment [5]; 72.2% in experiment [6]. Moreover, the growth was 63.9% in experiment [7]; 3.09% (active) in experiment [8]; 74.8% in experiment [9]; 46.2% in [10]; 48.2% in [11]; 20.4% in experiment [12]. For the same molecule, the growth in experiment [13] is 43.4%; in experiment [14] it was 26.8%; in [15], 45.8%; in [16] it was 96.9%; in [17] it was 21.5%; in [18], 19.3%. Besides, the growth in [19] is -8.18% (active).
`C[n+]1c2ccccc2nc2ccc(NCCO)cc21`: the growth in experiment [1] was 8.37% (active); in experiment [2] it was 98.8%; in experiment [3], 78.3%; in experiment [4], 80.5%; in experiment [5] it was 50.7%; in experiment [6], 98%. The growth in experiment [7] was 84.1%; in experiment [8], 90.6%; in experiment [9], 110%; in [10] it was 102%; in experiment [11], 85.6%; in experiment [12] it was 45.8%. In addition, the growth is 127% in [13]; 83.7% in experiment [14]; 93.4% in experiment [15]; 75.1% in [16]; 64.5% in experiment [17]; 63.8% in [18]. Besides, the growth in experiment [19] was 60.3%.
`O=C(Nc1ccc(-c2nc3ccc(NC(=O)c4ccc(Cl)cc4)cc3[nH]2)cc1)c1ccc(Cl)cc1`: the growth is -58.1% (active) in [1]; -31.6% (active) in [2]; 35.2% in experiment [3]; 2.01% (active) in experiment [4]; 38.3% in [5]; 9.75% (active) in [6]. Further, the growth is 0.642% (active) in [7]; -49.6% (active) in experiment [8]; 7.47% (active) in [9]; -33.9% (active) in experiment [10]; 24.5% in experiment [11]; -5.85% (active) in [12]. In addition, the growth in experiment [13] is -27.9% (active); in [14], 9.32% (active); in [15] it was 27.2%; in [16] it was 58.7%; in experiment [17] it was 1.27% (active); in experiment [18], 3.96% (active). In addition, the growth in experiment [19] is -24.9% (active).
Turning to `CN1C(=O)N(C)C2(c3ccccc3)OC(=S)NC12c1ccccc1` (configuration not stated), the growth was 89.1% in [1]; 87.6% in experiment [2]; 98.4% in experiment [3]; 98.7% in experiment [4]; 92.4% in [5]; 104% in experiment [6]. Also, the growth in experiment [7] is 92.5%; in experiment [8], 98.7%; in experiment [9] it was 102%; in experiment [10], 102%; in experiment [11], 107%; in experiment [12], 89%. Moreover, the growth in experiment [13] was 102%; in experiment [14], 95.7%; in experiment [15] it was 84.7%; in experiment [16], 105%; in experiment [17], 114%; in [18], 103%. Moreover, the growth in experiment [19] is 105%.
Turning to `Clc1ncccc1Nc1ccc2nnc(-c3ccncc3)n2n1`, the growth was 110% in [1]; 99.2% in experiment [2]; 102% in experiment [3]; 101% in [4]; 102% in experiment [5]; 104% in experiment [6]. Further, the growth was 106% in experiment [7]; 92.8% in [8]; 112% in [9]; 109% in experiment [10]; 100% in experiment [11]; 75% in experiment [12]. In addition, the growth in experiment [13] was 112%; in [14], 101%; in [15], 91.8%; in [16], 116%; in experiment [17], 91.2%; in experiment [18], 93.4%. Besides, the growth in [19] was 71.3%.
Turning to `CCOC(=O)C1=C(C)N=c2s/c(=C\c3ccccc3O)c(=O)n2C1c1ccc(OC)c2ccccc12` (configuration not stated), the growth in experiment [1] is -52.2% (active); in experiment [2] it was -44.2% (active); in [3] it was 58.1%; in experiment [4], -68.6% (active); in [5] it was 22.9%; in experiment [6], -98.1% (active). Also, the growth in experiment [7] is -85.4% (active); in [8], -85.6% (active); in experiment [9], -96.2% (active); in experiment [10] it was -75.5% (active); in experiment [11] it was 47.3%; in experiment [12] it was -18.3% (active). Besides, the growth was 10.8% in experiment [13]; 33.5% in [14]; -11.4% (active) in [15]; 17.6% in [16]; 2.51% (active) in [17]; -9.58% (active) in experiment [18]. The growth in [19] is -18.4% (active).
